Data as given in PubChem BioAssay (NCATS).
Results filed as inconclusive are left out. A call without a number means that no potency is given here. The source made the active and inactive calls. Calls come from the whole dose curve; as a rule, active = well fitted cell-killing curve with a large enough effect; inconclusive = small, poorly fitted or top-dose-only effect, or effect the other way; inactive = flat fitted curve, though single readings scatter.

Assays:
[1] = tested on: Tov-21-G; test: Primary qHTS to identify gynecologic anti-cancer compounds using libraries of approved drugs and bioactive compounds (AID 1345084); details: Gynecologic cancer cell panel viability, ATPlite luminescence, 48 h; series mostly up to 57.5 µM; note: nearly all actives have a fitted effect of over 55% in size
Procedure, shortened: (§1)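 Cells, 1,000 per well, were allowed to settle for 16 h at 37 C before compound addition. Five concentrations were tested for 48 h, and viability was read by ATPlite luminescence after 15 min at room temperature.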

[2] = tested on: Tov112D; test: as above; details: Gynecologic cancer cell panel viability, ATPlite luminescence, 48 h; series mostly up to 57.5 µM
Procedure, shortened: as §1
Potency is the fitted concentration of half-maximal effect.

| SMILES | Potency [1] | Potency [2] | activity change, negative = cytotoxicity [1] | activity change, negative = cytotoxicity [2] |
| --- | --- | --- | --- | --- |
| CC#CCn1c(N2CCCC(N)C2)nc2c1c(=O)n(Cc1nc(C)c3ccccc3n1)c(=O)n2C (stereo not given) | inactive | inactive |  |  |
| CC[C@H](C)/C=C(C)/C=C/C1=CC2=C(Cl)C(=O)[C@](C)(O)[C@H](OC(C)=O)[C@H]2CO1 | inactive | inactive |  |  |
| CN1CCN(C2=Nc3ccccc3Nc3ccc(Cl)cc32)CC1 | inactive | inactive |  |  |
| CCN(CC)CCCS(=O)(=O)N[C@H](CCc1ccccc1)c1nc(Cc2ccc(Br)cc2)no1 | inactive | inactive |  |  |
| C[C@]12CC[C@@H]3c4ccc(O)c(O)c4CC[C@H]3[C@@H]1CCC2=O | inactive | inactive |  |  |
| CCOc1cn(-c2ccc(F)cc2C)nc1C(=O)Nc1ccc(Oc2ccnc3cc(OC)c(OC)cc23)c(F)c1 | inactive | inactive |  |  |
| CCC(C)C(=O)OC12C(OC(C)=O)C(C)C3(O)C(C=C(CO)CC4(O)C(=O)C(C)=CC43)C1C2(C)C (stereo not given) | inactive | inactive |  |  |
| Cc1cc2c(c(=O)o1)C=C1CC[C@H]([C@H](C)Cn3cnc(=N)c4[nH]cnc43)C[C@@H]1O2 | inactive | inactive |  |  |
| O=C(OC1CN2CCC1CC2)N1CCc2ccccc2C1c1ccccc1 (stereo not given) | inactive | inactive |  |  |
| C/C1=C/CCC2=CC(OC2=O)C(C)(C)/C=C/C1=O (stereo not given) | 8.91 µM (active) | 20 µM (active) |  |  |
| Cc1nc(NC(=O)N2CCCC2C(N)=O)sc1-c1ccnc(C(C)(C)C(F)(F)F)c1 (stereo not given) | inactive | inactive |  |  |
| O=C(Nc1cc(C(F)(F)F)cc(C(F)(F)F)c1)c1cnc(Cl)nc1C(F)(F)F | inactive | inactive |  |  |
| C/C=C/C=C/C=C/C(=O)O[C@@H]1C=C(CO)C(O)(C(=O)OC)[C@@]2(C)CCCC(C)(C)C12 (stereo not given in full) | inactive | inactive |  |  |
| C[C@@H]1O[C@@H](O[C@H]2[C@H](O[C@H]3CC[C@@]4(C)C(CC[C@]5(C)C4C=C[C@]46OC[C@@]7(CCC(C)(C)C[C@H]74)[C@@H](O[C@@H]4O[C@@H](C)[C@H](O)[C@@H](O)[C@H]4O)C[C@]65C)[C@]3(C)CO)O[C@H](CO)[C@@H](O)[C@@H]2O[C@@H]2O[C@H](CO)[C@@H](O)[C@H](O)[C@H]2O)[C@H](O)[C@H](O)[C@H]1O (stereo not given in full) |  |  | -2.59% [at 11.6 µM] (inactive) | -0.84% [at 11.6 µM] (inactive) |
| CC(=O)OC1CC(O)(C(C)C)C2C(OC(=O)c3ccc(O)cc3)C=C(C)C(=O)CC12C (stereo not given) | inactive | inactive |  |  |
| CC1(C)SCCN(S(=O)(=O)c2ccc(Oc3ccncc3)cc2)[C@H]1C(=O)NO | inactive | inactive |  |  |
| CC1=CC2/C=C(\C)CCC3OC(C)(C)OC3CCC(=O)C23C(=O)NC(CC(C)C)C3C1C (stereo not given) | inactive | inactive |  |  |
| C/C=C(\C)C(=O)OC1C[C@@]2(COC(C)=O)O[C@H]2/C=C\[C@@]2(C)O[C@@H]2[C@H]2OC(=O)C(COC(C)=O)=C12 (stereo not given in full) | inactive | inactive |  |  |
| Cc1cc(OCCCS(C)(=O)=O)cc(C)c1-c1cccc(COc2ccc(C3=CC(=O)NS3=O)cc2)c1 (stereo not given) | inactive | inactive |  |  |
| O=C(CSc1nc2ccccc2c(=O)n1-c1ccccc1)Nc1ccc2c(c1)CCC2 | inactive | inactive |  |  |
| CC1CCC(=O)CC(SCC(O)C(=O)O)CCC(=O)O1 (stereo not given) | inactive | inactive |  |  |
| CC[C@@H](C)[C@@H]1OC2(C=C[C@H]1C)C[C@@H]1C[C@H](C/C=C(\C)[C@H](O[C@H]3C[C@H](OC)[C@H](O[C@H]4C[C@H](OC)[C@H](NC(C)=O)[C@H](C)O4)[C@H](C)O3)[C@H](C)/C=C/C=C3\CO[C@H]4[C@H](O)C(C)=C[C@@H](C(=O)O1)[C@@]34O)O2 (stereo not given in full) | inactive | inactive |  |  |
| COc1cc2c(cc1NS(=O)(=O)c1ccc(Br)cc1C)n(C)c(=O)n2C | inactive | inactive |  |  |
| C[C@@H](NC(=O)[C@H](O)c1cc(F)cc(F)c1)C(=O)N[C@@H]1C(=O)N(C)c2ccccc2-c2ccccc21 | inactive | inactive |  |  |

| SMILES | Potency [1] | Potency [2] | activity change, negative = cytotoxicity [1] | activity change, negative = cytotoxicity [2] |
| --- | --- | --- | --- | --- |
| O=C(NCCN1CCN(c2cccc3ccc(O)cc23)CC1)c1ccc(F)cc1 | inactive | inactive |  |  |
| CN(C)S(=O)(=O)c1ccc(NC(=S)N2CCC(C(O)(c3ccccc3)c3ccccc3)CC2)cc1 | inactive | inactive |  |  |
| O=C(Nc1ccc2[nH]c(=O)oc2c1)C(=O)N1CCC(Cc2ccc(F)cc2)CC1 | inactive | inactive |  |  |
| CC(C)c1ccccc1OC(=O)NCCc1ccc2ccccc2c1 | inactive | inactive |  |  |
| Nc1nc2c(s1)CCN(Cc1ccc(Cl)cc1)CC2 | inactive | inactive |  |  |
| CC(C)(C)c1ccc(C(=O)Nc2cc(Cl)c(Br)cc2C(=O)O)cc1 | inactive | inactive |  |  |
| CN1CC2CN(c3ccc4oc5ccccc5c(=O)c4c3)CC2C1 (stereo not given) | inactive | inactive |  |  |
| Nc1nc2c(ncn2C2OC3COP(=O)(O)OC3C2O)c(=O)[nH]1 (stereo not given) | inactive | inactive |  |  |
| C=C1/C(=C/C=C2\CCC[C@]3(C)[C@@H]([C@@H](C)OCCC(O)(CC)CC)CC[C@@H]23)C[C@@H](O)C[C@@H]1O | inactive | inactive |  |  |
| CC(=O)OC1C(=O)C2C3OCC4=C3[C@@](C)(CC[C@@H]4O)CC[C@]2(C)[C@H]1C(C)C (stereo not given in full) | inactive | inactive |  |  |
| O=[N+]([O-])c1ccc(Oc2ccc3c(c2)CCC(c2ccccc2)O3)nc1 (stereo not given) | inactive | inactive |  |  |
| CN1CCN(c2ccc(Nc3cc(-c4cccc(-n5ccc6cc(C7CC7)cc(F)c6c5=O)c4CO)cn(C)c3=O)nc2)CC1 | inactive | inactive |  |  |
| COC1CC(O[C@H]2CC[C@]3(C)C4CC[C@@]5(C)C(=O)[C@]4(CC[C@@H]3C2)CC[C@@H]5C2=CC(=O)OC2)OC(C)C1OC1OC(COC2OC(CO)C(O)C(O)C2O)C(O)C(O)C1O (stereo not given in full) | 2.24 µM (active) | 1.12 µM (active) |  |  |
| CC(C)CCNc1ncccc1C(=O)N1CCN(Cc2ccccc2)CC1 | inactive | inactive |  |  |
| Cc1cc(Nc2nc(-c3ccccc3)nc3ccccc23)n[nH]1 | 10 µM (active) | inactive |  |  |
| COC(=O)c1cc2c(C(F)(F)F)cc(-c3ccccc3)cc2n1O | inactive | inactive |  |  |
| CCCn1cc2c(nc(NC(=O)Nc3ccc(OC)cc3)n3nc(-c4ccco4)nc23)n1 | inactive | inactive |  |  |
| COCC(=O)NC/C=C/c1ccc2ncnc(Nc3ccc(Oc4ccc(C)nc4)c(C)c3)c2c1 | inactive | inactive |  |  |
| C=C1C(=O)OC[C@@H]1C/C=C(\C)CC1CC(C)C(=O)O1 (stereo not given in full) | inactive | inactive |  |  |
| O=C(NCC1(c2nc(-c3ccccc3)cs2)CCOCC1)c1cccc(-c2noc(C(F)(F)F)n2)c1 | inactive | inactive |  |  |
| O=S(=O)(N[C@H]1CCCC[C@@H]1N1CCOCC1)c1ccc(Cl)cc1 | inactive | inactive |  |  |
| COc1cc(C(C)=O)c(OC)c2c1OC(C)(C)C=C2 | inactive | inactive |  |  |
| O=[N+]([O-])c1cn2c(n1)OC[C@@H](OCc1ccc(-c3ccc(OC(F)(F)F)cc3)nc1)C2 | inactive | inactive |  |  |
| C[C@@H](NC(=O)c1ccc(C#Cc2cccc(F)c2)cn1)C(C)(C)O | inactive | inactive |  |  |

| SMILES | Potency [1] | Potency [2] | activity change, negative = cytotoxicity [1] | activity change, negative = cytotoxicity [2] |
| --- | --- | --- | --- | --- |
| CC(C)(O)c1ccn2c(-c3ccc(F)c(-c4ccc(F)cc4C#N)c3)cnc2c1F | inactive | inactive |  |  |
| COc1ccc2c(c1O[C@H]1CCNC1)CCC2 | inactive | inactive |  |  |
| CN(C)[C@@H]1CCc2[nH]c3ccc(NC(=O)c4ccc(F)cc4)cc3c2C1 | inactive | inactive |  |  |
| C=C1CC[C@@H](O)[C@]2(C)C[C@H]3OC(=O)C(=C)[C@H]3CC12 (stereo not given in full) | inactive | inactive |  |  |
| CC(C)(O)C(=O)N1CCN(c2ccc(C(F)(F)F)c(C3=C(c4c[nH]c5ccccc45)C(=O)NC3=O)c2)CC1 | inactive | inactive |  |  |
| CCc1cc2c(cc1CC)CC(NCC(O)c1ccc(O)c3[nH]c(=O)ccc13)C2 (stereo not given) | inactive | inactive |  |  |
| CCCC(CCC)C(=O)NCc1ccc2c(cnn2-c2ccccc2OC)c1 | inactive | inactive |  |  |
| CCCCC1CCC(c2nc(-c3ccncc3)no2)CC1 (stereo not given) | inactive | inactive |  |  |
| O=C(Nc1ccccc1C(=O)NC1CCCCNC1=O)c1cc2ccccc2s1 (stereo not given) | inactive | inactive |  |  |
| COc1cc(C(=O)NC(=S)Nc2cccc(NC(=O)c3ccccc3)c2)cc(OC)c1OC | inactive | inactive |  |  |
| O=C(NCc1nc2ccccc2c(=O)n1-c1ccc(F)cc1)Nc1ccc(Cl)c(C(F)(F)F)c1 | inactive | inactive |  |  |
| CC(=O)O[C@H]1C[C@H](OC(C)=O)[C@]2(C)[C@H](CC[C@@]34O[C@@H]3C3=C(C)C(=O)O[C@@H]3C[C@H]42)C1(C)C | inactive | inactive |  |  |
| COC1C(OC(=O)/C=C/C=C/C=C/C=C/C(=O)O)CCC2(CO2)C1C1(C)OC1CC=C(C)C (stereo not given) | inactive | inactive |  |  |
| C/C=C(\C)C(=O)O[C@H]1C[C@](C)(O)[C@H]2CC=C(C)[C@H]2[C@@H]2OC(=O)[C@H](C)[C@H]21 | inactive | inactive |  |  |
| CN(C)C(=O)Nc1cc(-c2ccccc2)ccc1N(C)C | inactive | inactive |  |  |
| C/C=C/[C@@H]1C=C[C@@H]2C[C@H](C)CC[C@H]2[C@]1(C)/C(O)=C1/C(=O)[C@@H](CO)N(C)C1=O | inactive | inactive |  |  |
| CCC(=C(c1ccc(OCCN2CCCC2)cc1)c1ccc(OCCN2CCCC2)cc1)c1ccccc1 | inactive | inactive |  |  |
| Cc1cccc(-c2[nH]ncc2-c2ccnc3ccccc23)n1 | inactive | inactive |  |  |
| Cc1cc(C)cc(-c2cnc3cc(Cl)c(-c4cccc(O)c4)cc3c2OCCCN)c1 | inactive | inactive |  |  |
| COc1c(CCC(=O)O)cccc1O[C@@H]1O[C@H](CO)[C@@H](O)[C@H](O)[C@H]1O | inactive | inactive |  |  |
| O=C(NC[C@H](O)CN1CCc2ccccc2C1)c1ccnc(NC2CCC2)c1 | inactive | inactive |  |  |
| CC(=O)OC[C@]12[C@H](OC(C)=O)[C@H](OC(=O)c3ccccc3)[C@@H]3[C@@H](OC(C)=O)[C@]1(OC3(C)C)[C@H](C)C[C@H](OC(C)=O)[C@@H]2OC(=O)c1ccccc1 | inactive | inactive |  |  |
